PubChem BioAssay AID1159580 (chemical genetic matrix, 2015)
“And” between values parts separate entries of the source, which are not always exact repeats. Equal values may be shown once. The campaign covered roughly 5,500 compounds. About 2,000 (36%) were called active. Inconclusive results (about 18%) are left out. No stated cut-off is given here; in the data, active means normalized growth mostly below about 0.91 (no sharp cut-off); inconclusive means no clear call, values can overlap the other calls; inactive means mostly above about 0.92. Some of the results follow.

Assay: chemical genetic growth profiling, strain panel (AID 1159580);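 further: tested at 20 µM; growth read once vehicle control cultures reached saturation at 30 °C; 1 = growth at the plate median or of vehicle wells; lower values mean less growth of the strain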
Conditions: S. cerevisiae deletion strains, growth OD

Measured: normalized growth

CC(=O)CC(c1ccccc1)c1c(O)c2ccccc2oc1=O (configuration not stated)
inactive: locus YAL013W, strain DEP1, hits give low values 1.01 | locus YAL021C, strain ccr4, hits give low values 1.01 | locus YAL026C, strain drs2, hits give low values 0.991 | locus YAL030W, strain snc1, hits give low values 0.991 | locus YBL061C, strain skt5, hits give low values 0.998 | locus YBR009C, strain hhf1, hits give low values 1 | locus YBR021W, strain FUR4, hits give low values 0.996 | locus YBR023C, strain chs3, hits give low values 0.996 | locus YBR171W, strain sec66, hits give low values 0.991 | locus YBR229C, strain ROT2, hits give low values 1 | locus YBR231C, strain swc5, hits give low values 1 | locus YBR279W, strain paf1, hits give low values 0.993 | locus YCL011C, strain gbp2, hits give low values 0.999 | locus YCL016C, strain dcc1, hits give low values 0.994 | locus YCL029C, strain bik1, hits give low values 1.03 | locus YCL061C, strain MRC1, hits give low values 1 | locus YCL069W, strain vba3, hits give low values 1 | locus YCR088W, strain abp1, hits give low values 1 | locus YDL005C, strain med2, hits give low values 0.999 | locus YDL035C, strain GPR1, hits give low values 1.02 | locus YDL040C, strain nat1, hits give low values 0.994 | locus YDL074C, strain BRE1, hits give low values 1.02 | locus YDL101C, strain DUN1, hits give low values 1.02 | locus YDL134C, strain PPH21, hits give low values 1.01 | locus YDL185W, strain tfp1, hits give low values 1.01 | locus YDL192W, strain arf1, hits give low values 1.02 | locus YDR001C, strain nth1, hits give low values 0.993 | locus YDR069C, strain doa4, hits give low values 1 | locus YDR101C, strain arx1, hits give low values 1.02 | locus YDR137W, strain rgp1, hits give low values 0.867 | locus YDR150W, strain NUM1, hits give low values 1.01 | locus YDR159W, strain sac3, hits give low values 1.02 | locus YDR162C, strain NBP2, hits give low values 1.03 | locus YDR195W, strain ref2 1.01 | locus YDR297W, strain sur2, hits give low values 1 | locus YDR318W, strain mcm21, hits give low values 1.03 | locus YDR334W, strain swr1, hits give low values 1 | locus YDR335W, strain msn5, hits give low values 1.01 | locus YDR388W, hits give low values 1 | locus YDR392W, strain spt3, hits give low values 0.966 | locus YDR502C, strain sam2, hits give low values 1.01 | locus YEL003W, strain gim4, hits give low values 1.01 | locus YEL037C, strain rad23, hits give low values 0.999 | locus YEL061C, strain CIN8 (second series), hits give low values 0.999 | locus YEL061C, strain CIN8, hits give low values 1.01 | locus YER015W, strain faa2, hits give low values 0.987 | locus YER016W, strain bim1, hits give low values 0.993 | locus YER110C, hits give low values 1.03 | locus YER111C, strain swi4, hits give low values 0.999 | locus YER155C, strain BEM2 (second series), hits give low values 1.01 | locus YER155C, strain BEM2, hits give low values 1 | locus YER167W, strain BCK2, hits give low values 1.03 | locus YFR010W, strain ubp6, hits give low values 1.01 | locus YGL078C, strain dbp3, hits give low values 1.01 | locus YGL086W, strain mad1, hits give low values 1.03 | locus YGL167C, strain pmr1, hits give low values 0.986 | locus YGL173C, strain kem1, hits give low values 1 | locus YGL227W, strain vid30, hits give low values 0.988 | locus YGL240W, strain doc1, hits give low values 1 | locus YGL248W, strain PDE1, hits give low values 1.01 | locus YGL253W, strain hxk2, hits give low values 1 | locus YGR078C, strain PAC10, hits give low values 1.02 | locus YGR135W, strain pre9, hits give low values 1.02 | locus YGR229C, strain SMI1, hits give low values 1.02 | locus YGR252W, strain gcn5, hits give low values 1.06 | locus YHR013C, strain ard1, hits give low values 1.03 | locus YHR027C, strain rpn1, hits give low values 0.994 | locus YHR030C, strain SLT2, hits give low values 1.01 and 0.993 | locus YHR079C, strain IRE1 (second series), hits give low values 1.01 | locus YHR079C, strain IRE1, hits give low values 0.982 | locus YHR094C, strain hxt1, hits give low values 1.02 | locus YHR129C, strain ARP1, hits give low values 1 | locus YHR142W, strain chs7, hits give low values 1.01 | locus YHR200W, strain rpn10, hits give low values 1.02 | locus YIL066C, strain RNR3, hits give low values 1.02 | locus YIL073C, strain SPO22, hits give low values 1.1 | locus YIL125W, strain kgd1, hits give low values 1.01 | locus YIR030C, strain dcg1, hits give low values 1.02 | locus YJL092W, strain hpr5, hits give low values 0.996 | locus YJL095W, strain BCK1 (second series), hits give low values 0.992 | locus YJL095W, strain BCK1, hits give low values 1.01 and 0.973 | locus YJL115W, strain asf1, hits give low values 1 | locus YJL129C, strain trk1, hits give low values 1.02 | locus YJL134W, strain LCB3, hits give low values 1 | locus YJL154C, strain vps35, hits give low values 0.995 | locus YJL164C, strain tpk1, hits give low values 1.01 | locus YJL166W, strain qcr8, hits give low values 1.01 | locus YJL168C, strain set2, hits give low values 1 | locus YJL187C, strain SWE1 (second series), hits give low values 1.02 | locus YJL187C, strain SWE1, hits give low values 0.989 | locus YJR043C, strain POL32, hits give low values 1.03 | locus YJR066W, strain TOR1, hits give low values 0.925
